# From PubChem BioAssay (NCATS)
# Several values for one entry are separate records, joined by “and”; a condition that tells them apart may be missing. Equal values may be shown once. Results filed as inconclusive are left out. Activity calls are given as the source filed them. The call rests on the fitted dose curve.
# Experiment: qHTS assay for small molecule disruptors of the mitochondrial membrane potential - 5 hr assay (AID 651755); further: nearly all actives have a fitted effect of over 40% in size
# Settings: JC-1-type ratio dye; series mostly up to 92.2 µM; ratio change, negative = disruption: at the top concentration
# Source text: National Center for Advancing Translational Sciences [NCATS]
# NIH Chemical Genomics Center [NCGC]
# National Institutes of Environmental Health Sciences [NIEHS]
# National Toxicology Program [NTP]
# Mitochondrial membrane potential (MMP), one of the parameters for mitochondrial function, is generated by mitochondrial electron transport chain that creates an electrochemical gradient by a series of redox reactions. This gradient drives the synthesis of ATP, a crucial molecule for various cellular processes. Measuring MMP in living cells is commonly used to assess the effect of chemicals on mitochondrial function. […] The dye accumulates in the mitochondria of healthy cells as aggregates, with red fluorescence. The mitochondrial potential collapses and the dye can no longer accumulate in the mitochondria and remains in the cytoplasm in monomers, with green fluorescence.
# 2,000 HepG2 cells in 5 uL/well were dispensed into black, clear-bottom 1536-well plates using a Multidrop Combi (Thermo Scientific) dispenser. The assay plates were incubated overnight at 37C to allow cells to attach to the wells, followed by the transfer of 23 nL compound or DMSO vehicle by a pin tool (Kalypsys). The plates were incubated for 5 hr at 37C and 5% CO2, followed by the addition of 5 uL of 2X Mito-MPS dye (BD Biosciences) into each well using Flying Reagent Dispenser (Aurora Discovery) and then following 30 min incubation at 37C. Fluorescence intensity (490nm excitation and 535nm emission for monomers; and 540nm excitation and 590nm emissions for aggregates) was measured using an Envision plate reader.
# On the % scale 0 is the no-effect control and ±100 the full control effect; potency means the concentration at half of the fitted maximal effect.
Structure (SMILES),"ratio change, negative = disruption",Potency
S=C=Nc1cccc2ccccc12,-8.81% (inactive),
CCSC(=O)Cl,-2.35% (inactive),
C[C@H]1CCCC(=O)CCC/C=C/c2cc(O)cc(O)c2C(=O)O1,,33.5 µM (active) and 37.6 µM (active)
Brc1ccccc1,0.156% (inactive),
CCN(CC)c1ccccc1,5.03% (inactive),
OCC(Br)CBr (stereo not given),-0.15% (inactive),
ClC1=C(Cl)C2(Cl)C3C4C=CC(C4)C3C1(Cl)C2(Cl)Cl (stereo not given),3.4% (inactive),
OCC1CO1 (stereo not given),0.704% (inactive),
C=CC(C)=O,1.93% (inactive),
CC(C)(c1ccccc1)c1ccc(O)cc1,,33.5 µM (active)
CCCCCCCC(=O)Cl,1.67% (inactive),
CN=C=S,1.7% (inactive),
COC1=CC(=O)OC(CCc2ccccc2)C1 (stereo not given),-16.3% (inactive),
ClC1=C(Cl)C2(Cl)C3C(Cl)C=CC3C1(Cl)C2(Cl)Cl (stereo not given),1.25% (inactive),
Clc1cccc(C(Cl)(Cl)Cl)n1,-9.56% (inactive),
CCCSC(=O)Cl,0.852% (inactive),
Nc1ccccc1Cl,-2.7% (inactive),
CCCOC(=O)c1ccccc1C(=O)OCCC,-6.61% (inactive),
CCCC(=O)Cl,3.34% (inactive),
COP(=S)(OC)Oc1ccc([N+](=O)[O-])cc1,-7.1% (inactive),

Structure (SMILES),"ratio change, negative = disruption",Potency
C=CC(=C)C,-2.75% (inactive),
c1nc[nH]n1,2.11% (inactive),
ClCBr,3.2% (inactive),
C1CCC2CCCCC2C1 (stereo not given),6.86% (inactive),
CC(O)CCl (stereo not given),4.03% (inactive),
C[N+](C)(C)Cc1ccccc1,-0.0317% (inactive),
CCCCCCCCCc1ccc(O)cc1,,16.8 µM (active)
Cc1ccccc1N,,inactive
Cc1ccc(O)c(C)c1,4.88% (inactive),
CCc1cccc(CC)c1N(COC)C(=O)CCl,-0.81% (inactive),
ClC(Cl)(Cl)c1ccccc1,,inactive
C=CCOC(C)=O,3.41% (inactive),
Cc1ccc2ccccc2c1,-0.439% (inactive),
CCOP(=S)(OCC)Oc1ccc([N+](=O)[O-])cc1,,inactive
COc1ccc(C=O)cc1OC,0.82% (inactive),
Clc1cc(Cl)c(-c2cc(Cl)c(Cl)cc2Cl)cc1Cl,-0.172% (inactive),
O=C1C(Cl)=C(Cl)C(=O)C(Cl)=C1Cl,-12.8% (inactive),
ClC(Cl)=C(c1ccc(Cl)cc1)c1ccc(Cl)cc1,,inactive
BrCCBr,3.93% (inactive),
c1ccc(-c2ccccc2)cc1,0.181% (inactive),
